Experimental findings from PubChem BioAssay (NCI) are described below.

The structures appear in SMILES notation. This is part of a sample that, as a whole, favours compounds with a hit. Of some 83,000 tested, about 20% had one in any assay.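 For each line, cells grew in 96-well plates with the test compound present at a single concentration for 48 hours.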 Unmarked numbers belong to inactive results. Activity calls are given as the source filed them. How the source made its calls: active means growth percent below 10; inactive means the rest.

Some test systems named below: HCT-15 colon; HT29 colon; SNB-75 CNS; SNB-19 CNS; U251 CNS; SK-MEL-5 melanoma; UACC-62 melanoma; LOX IMVI melanoma; SK-MEL-28 melanoma; SK-MEL-2 melanoma; EKVX NSCLC; SN12C renal; UO-31 renal; TK-10 renal; ACHN renal; CAKI-1 renal; A498 renal; CCRF-CEM leukemia; MOLT-4 leukemia.
Holding throughout (assay): NCI-60 one-dose screen, 48 h (100 = growth as untreated, 0 = no growth, -100 = all killed)
Holding throughout (conditions): 10 µM unless noted

For the compound `O=C(Cc1ccc2c(c1)OCCO2)Nc1nc2ccc(F)cc2s1`, the growth with HCT-15 colon was 77.2%; in the assay with HT29 colon it was 105%; in the assay on SNB-75 CNS, 84.5%; in the assay with SNB-19 CNS, 116%; with U251 CNS it was 103%; in the assay on SK-MEL-5 melanoma, 91.1%. Moreover, the growth is 102% in the assay with UACC-62 melanoma; 93.8% with LOX IMVI melanoma; 111% in the assay on SK-MEL-28 melanoma; 70.5% with SK-MEL-2 melanoma; 93.8% in the assay on EKVX NSCLC; 70.5% with SN12C renal. Also, the growth in the assay on UO-31 renal was 62.5%; with TK-10 renal, 117%; with ACHN renal, 98%; with CAKI-1 renal, 111%; in the assay on A498 renal, 104%; in the assay on CCRF-CEM leukemia, 87.3%. In addition, the growth with MOLT-4 leukemia is 95.1%.

Consider `c1ccc(OCc2nnc(-c3ccc(Oc4ccccc4)cc3)o2)cc1`, for which the growth is 103% with HCT-15 colon; 103% with HT29 colon; 98.5% with SNB-75 CNS; 103% in the assay on SNB-19 CNS; 95.4% with U251 CNS; 100% in the assay with SK-MEL-5 melanoma. Also, the growth is 90.9% with UACC-62 melanoma; 102% with LOX IMVI melanoma; 116% in the assay with SK-MEL-28 melanoma; 91.4% in the assay with SK-MEL-2 melanoma; 96.6% with EKVX NSCLC; 99% with SN12C renal. In addition, the growth in the assay with UO-31 renal is 81.7%; in the assay on TK-10 renal, 103%; in the assay with ACHN renal, 92.9%; with CAKI-1 renal, 97.1%; with A498 renal, 111%; in the assay with CCRF-CEM leukemia, 96.7%. Moreover, in the assay with MOLT-4 leukemia, the growth is 87.6%.

Turning to `CCCCCCCCCCCCCCCCCC1OCC(COC(=O)O[C@]2(CC)C(=O)OCc3c2cc2n(c3=O)Cc3cc4ccccc4nc3-2)O1` (stereo not given in full), the growth in the assay on HCT-15 colon is 83.5%; in the assay on HT29 colon, 79.6%; with SNB-75 CNS it was 79.6%; in the assay on SNB-19 CNS, 57.6%; with U251 CNS, 56.5%; in the assay with UACC-62 melanoma, 31.6%. The growth with LOX IMVI melanoma is 59.7%; in the assay on SK-MEL-28 melanoma it was 111%; in the assay with SK-MEL-2 melanoma it was 116%; in the assay on EKVX NSCLC, 92.4%; in the assay on SN12C renal, 49%; with UO-31 renal, 73.1%. Also, the growth in the assay with TK-10 renal is 95.5%; in the assay with ACHN renal it was 62.9%; in the assay on CCRF-CEM leukemia, 29.2%; in the assay with MOLT-4 leukemia, 43.3%.

Take `COc1cc2cc(Oc3ccc(NC(=O)Nc4cc(C(F)(F)F)cc(C(F)(F)F)c4)cc3)c(C)nc2cc1OCCN1CCOCC1`: the growth in the assay on HCT-15 colon is 13.4%; in the assay with HT29 colon, 10.9%; in the assay with SNB-75 CNS, 36%; in the assay with SNB-19 CNS, 23.8%; with U251 CNS it was 8.71% (active); in the assay on SK-MEL-5 melanoma, -13.1% (active). The growth is 45.9% with UACC-62 melanoma; 20.7% in the assay with LOX IMVI melanoma; 51.2% in the assay on SK-MEL-28 melanoma; 32.9% with SK-MEL-2 melanoma; 21.4% in the assay on EKVX NSCLC; 8.87% (active) in the assay on SN12C renal. In addition, the growth with UO-31 renal is 20.1%; with TK-10 renal, 53.6%; with ACHN renal, 5.89% (active); in the assay with CAKI-1 renal, 15.3%; in the assay on A498 renal it was 40.7%; in the assay on CCRF-CEM leukemia, 9.65% (active). Besides, in the assay on MOLT-4 leukemia, the growth is 8.21% (active).

As to `O=C1CN(CCN2CC(=O)N(Cc3ccccc3)C(=O)C2)CC(=O)N1Cc1ccccc1`, the growth is 113% in the assay on HCT-15 colon; 108% in the assay on HT29 colon; 88% in the assay on SNB-75 CNS; 107% with SNB-19 CNS; 100% in the assay with U251 CNS; 100% in the assay on SK-MEL-5 melanoma. The growth in the assay on UACC-62 melanoma was 103%; in the assay on LOX IMVI melanoma, 96.3%; with SK-MEL-28 melanoma, 107%; with SK-MEL-2 melanoma, 106%; with EKVX NSCLC, 99.2%; in the assay on SN12C renal it was 98.6%. Moreover, the growth in the assay on UO-31 renal is 76.3%; with TK-10 renal, 111%; with ACHN renal, 106%; in the assay on CAKI-1 renal it was 92.8%; in the assay on A498 renal, 89.7%; in the assay on CCRF-CEM leukemia, 94.3%. Besides, the growth in the assay on MOLT-4 leukemia was 92.3%.

In the case of `O=CN(SSN(C=O)C1CCCCC1)C1CCCCC1`, the growth with HCT-15 colon is 109%; in the assay on HT29 colon, 108%; in the assay with SNB-75 CNS, 109%; with SNB-19 CNS it was 99.9%; with U251 CNS, 109%; in the assay with SK-MEL-5 melanoma, 119%. The growth with UACC-62 melanoma was 85.5%; in the assay with LOX IMVI melanoma, 96.8%; in the assay with SK-MEL-28 melanoma, 116%; with SK-MEL-2 melanoma, 111%; with EKVX NSCLC, 95.3%; in the assay with SN12C renal, 99.7%. For the same compound, the growth with UO-31 renal was 60.6%; with TK-10 renal, 106%; in the assay with ACHN renal, 105%; in the assay on CAKI-1 renal, 101%; in the assay on A498 renal, 116%; in the assay with CCRF-CEM leukemia, 111%. Also, the growth in the assay with MOLT-4 leukemia is 65.2%.

For `COc1nc2ccccc2cc1-c1nc2c(cnn2-c2ccc(Br)cc2)c(=O)[nH]1`, the growth with HCT-15 colon is 24%; with HT29 colon, 8.03% (active); in the assay on SNB-75 CNS it was -12.9% (active); with SNB-19 CNS it was 21.5%; with U251 CNS, 15.7%; in the assay on SK-MEL-5 melanoma, 5.23% (active). Besides, the growth was 24.9% in the assay on UACC-62 melanoma; 31.7% in the assay on LOX IMVI melanoma; 24.3% in the assay with SK-MEL-2 melanoma; 42.4% in the assay with EKVX NSCLC; 33.2% with SN12C renal; 27.1% with UO-31 renal. The growth in the assay on TK-10 renal was 40.6%; in the assay on ACHN renal it was 35.4%; in the assay with CAKI-1 renal, 29.4%; with A498 renal it was 8.46% (active); with CCRF-CEM leukemia, 13.7%.

On to `CN1CCN(c2ccc(-c3cc4c(Nc5ccc(F)c(Cl)c5)ncnn4c3)cn2)CC1`, for which the growth in the assay with HCT-15 colon is 7.04% (active); with HT29 colon, 16.1%; with SNB-75 CNS it was 72%; in the assay on SNB-19 CNS, 96.2%; with U251 CNS, 82.5%; in the assay with UACC-62 melanoma, 106%. For the same compound, the growth was 85.2% in the assay on LOX IMVI melanoma; 87.6% with SK-MEL-28 melanoma; 109% in the assay on SK-MEL-2 melanoma; 100% in the assay with EKVX NSCLC; 90.5% in the assay with SN12C renal; 88.2% in the assay on UO-31 renal. For the same compound, the growth in the assay on TK-10 renal was 76.7%; in the assay on ACHN renal, 82.6%; in the assay with CAKI-1 renal it was 96.3%; with A498 renal, 86.7%; with CCRF-CEM leukemia, 42.9%.
